Growth data for seven compounds are collected here from PubChem BioAssay (NCI).

Holding throughout (assay): NCI-60 one-dose screen, 48 h (100 = growth as untreated, 0 = no growth, -100 = all killed)
What all share (details): 10 µM unless noted

For experiment [1], the system named is HCT-15 colon.
Experiment [2] relates to HT29 colon.
Experiment [3] concerns SNB-75 CNS.
Experiment [4] concerns SNB-19 CNS.
Experiment [5] deals with U251 CNS.
Experiment [6] has as its system PC-3 prostate.
Experiment [7] deals with SK-MEL-5 melanoma.
Experiment [8] concerns UACC-62 melanoma.
For experiment [9], the system named is LOX IMVI melanoma.
The test system of experiment [10] is SK-MEL-28 melanoma.
The subject of experiment [11] is SK-MEL-2 melanoma.
The subject of experiment [12] is EKVX NSCLC.
Experiment [13] has as its system SN12C renal.
Experiment [14] relates to UO-31 renal.
Experiment [15] deals with TK-10 renal.
Experiment [16] concerns ACHN renal.
Experiment [17] concerns A498 renal.
Experiment [18] relates to CCRF-CEM leukemia.
In experiment [19] the test system is MOLT-4 leukemia.
The subject of experiment [20] is SR leukemia.

This is part of a sample that, as a whole, favours compounds with a hit. Of some 83,000 tested, about 20% had one in any assay.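 Single-dose data. Exposure time 48 hours. Values below 10 considered active.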 A number with no mark means an inactive call. Calls of active or inactive are those of the source.

Take `COc1ccc(C2C(c3ccccc3)C(=O)N2c2cc(OC)c(OC)c(OC)c2)cc1I` (stereo not given): the growth in [1] is 13.1%; in [2], 1.74% (active); in [3], 57.5%; in experiment [4] it was 33.4%; in experiment [5], 15.4%; in experiment [6], 22.2%. The growth was -41% (active) in experiment [7]; 28.1% in experiment [8]; 24.3% in experiment [9]; 60.3% in experiment [10]; 56.3% in experiment [11]; 61.9% in [12]. The growth was 33% in [13]; 18.7% in [14]; 75.1% in [15]; 26.5% in [16]; -2.63% (active) in [17]; 7.6% (active) in [18]. The growth was 7.85% (active) in [19] and 8.89% (active) in experiment [20].

For `CCCCc1n(Cc2ccc3ccccc3c2)c2ccccc2[n+]1Cc1ccc2ccccc2c1`, the growth was -89.2% (active) in experiment [1]; -74.8% (active) in experiment [2]; -9.62% (active) in experiment [3]; -92.5% (active) in [4]; -87.2% (active) in experiment [5]; -76.8% (active) in [6]. The growth is -100% (active) in experiment [7]; -92.3% (active) in experiment [8]; -93.5% (active) in experiment [9]; -92.9% (active) in experiment [10]; -73.5% (active) in experiment [11]; -84.6% (active) in [12]. Besides, the growth was -92.3% (active) in [13]; -90.3% (active) in experiment [14]; -87.1% (active) in experiment [15]; -91.4% (active) in [16]; -92.7% (active) in experiment [17]; -48.2% (active) in experiment [18]. Moreover, the growth in [19] is -60.9% (active); in [20], -54.1% (active).

With `C=C(C)[C@@H]1CC[C@]2(C(=O)n3ccnc3)CC[C@]3(C)[C@H](CC[C@@H]4[C@@]5(C)CCCNC(C)(C)[C@@H]5CC[C@]43C)[C@@H]12`, the growth was 3.01% (active) in [1]; 1.76% (active) in experiment [2]; 81.1% in experiment [3]; 52.6% in [4]; -45.5% (active) in experiment [5]; 12.9% in experiment [6]. For the same compound, the growth in experiment [7] was -97.9% (active); in [8] it was 31.9%; in experiment [9] it was -92% (active); in [10] it was -51.5% (active); in [11], 53.5%; in [12], 61.9%. The growth in [13] was 29.6%; in experiment [14], 43.8%; in experiment [15], 70.5%; in experiment [16], 46.6%; in experiment [17], 84%; in experiment [18], 0.353% (active). Moreover, the growth was -15.9% (active) in experiment [19] and -33% (active) in experiment [20].

As to `COc1cc2c(cc1OCCCOc1cc3c(cc1OC)C(=O)N1CC(F)(F)C[C@H]1C=N3)N=C[C@@H]1CC(F)(F)CN1C2=O`, the growth in experiment [1] is 94.4%; in experiment [2], 11.8%; in experiment [3], -8.01% (active); in experiment [4], 24.3%; in experiment [5] it was 18%; in [6], 3.21% (active). Further, the growth was -77.3% (active) in experiment [7]; -71.2% (active) in [8]; 16% in experiment [9]; -1.8% (active) in experiment [10]; 34.7% in experiment [11]; 49.2% in experiment [12]. Moreover, the growth in experiment [13] is 35.8%; in experiment [14], 30%; in [15], 11.3%; in experiment [16], 24.7%; in experiment [17], -66.6% (active); in experiment [18] it was -33.1% (active). For the same compound, the growth is -8.82% (active) in [19] and -12.1% (active) in [20].

Turning to `Oc1c(CCl)cc(Cl)cc1Cc1cc(Cl)cc(Cc2cc(Cl)cc(CCl)c2O)c1O`, the growth in experiment [1] was 12.8%; in experiment [2], 56.9%; in [3], 56.8%; in experiment [4] it was 27.6%; in experiment [5], 31.7%; in experiment [6] it was 17.9%. The growth is -1.94% (active) in experiment [7]; 4.56% (active) in experiment [8]; 47.7% in experiment [9]; 30% in experiment [10]; -16.6% (active) in experiment [11]; 21% in experiment [12]. Also, the growth in experiment [13] is 8.92% (active); in [14] it was 32%; in [15], 17.7%; in experiment [16] it was 22.7%; in [17], -4.67% (active); in experiment [18] it was 13.5%. Besides, the growth is 21% in experiment [19] and 40.8% in experiment [20].

For `CN1CC=C(c2cc(NC(=O)Nc3ccc(Oc4ccnc(NC(=O)C5CC5)c4)c(F)c3)cc(C(F)(F)F)c2)CC1`, the growth in [1] was 5.35% (active); in experiment [2], -13.6% (active); in experiment [3], -76.4% (active); in experiment [4] it was 2.04% (active); in experiment [5], -1.77% (active); in experiment [6], 3.71% (active). Moreover, the growth in experiment [7] is -43.9% (active); in experiment [8], -22.1% (active); in [9] it was -46.5% (active); in experiment [10], -1.25% (active); in [11] it was -42.8% (active); in experiment [12], -19.9% (active). In addition, the growth in experiment [13] was 2.74% (active); in experiment [14], -1.84% (active); in experiment [15], -2.39% (active); in experiment [16] it was -1.41% (active); in experiment [17], -27.9% (active); in experiment [18], 1.49% (active). Further, the growth was -4.01% (active) in [19] and -18.3% (active) in experiment [20].

Take `C#C[C@@]1(O)[C@@H](CO)O[C@@H](n2cc(I)c3c(N)ncnc32)[C@@H]1O`: the growth in [1] was 5.73% (active); in [2], 2.8% (active); in experiment [3], -10.1% (active); in experiment [4], 8.06% (active); in experiment [5], -0.637% (active); in experiment [6], 4.04% (active). The growth is -9.34% (active) in experiment [7]; 4.29% (active) in experiment [8]; -42.3% (active) in experiment [9]; 43.2% in experiment [10]; -27.6% (active) in experiment [11]; -19.2% (active) in [12]. Moreover, the growth in experiment [13] was 6.87% (active); in [14], -14.8% (active); in experiment [15], 23.4%; in experiment [16] it was 5.08% (active); in [17], -86.5% (active); in experiment [18] it was 6.77% (active). Moreover, the growth in experiment [19] was -18.8% (active); in experiment [20] it was -1.14% (active).
